G9a inh – qHTS Assay for Inhibitors of Histone Lysine Methyltransferase G9a | G9a H3K9 monomethylation, AlphaScreen, 2 h | AID 504332, 2011 | Histone-lysine N-methyltransferase EHMT2 (Homo sapiens), Q96KQ7 | Potency, µM (highest dose often 102 µM), inactives show at the highest dose activity, negative = inhibition, hits mostly inhibitors | 350,000 compounds, 8.8% hits; note: potency is the fitted concentration of half-maximal effect; % is set by controls: 0 for no effect and ±100 for the full control effect; nearly all actives have a fitted effect of over 75% in size
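Quantitative HTS format: methyltransferase activity on a biotin-tagged H3K9 peptide is measured by AlphaScreen, using a rabbit anti-monomethyl-H3K9 antibody with streptavidin donor and anti-IgG acceptor beads. Final levels are 20 nM enzyme, 500 nM peptide, 20 uM SAM; 2 h RT.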
JMJD2A Tudor – qHTS Assay for Inhibitors of JMJD2A-Tudor Domain | Potency, µM (doses to about 114 µM), inactives show at the top dose activity change, negative = inhibition, actives largely listed as inhibitors | AlphaScreen JMJD2A-Tudor / H3K4me3 peptide binding | Lysine-specific demethylase 4A (Homo sapiens), O75164 | 390,000 compounds, 4.4% hits | AID 504339, 2011; note: potency is the fitted concentration of half-maximal effect; % is set by controls: 0 for no effect and ±100 for the full control effect; nearly all actives have a fitted effect of over 50% in size
BAZ2B inh – qHTS Assay for Inhibitors of BAZ2B; Potency, µM (highest dose often 114 µM), for inactives: at the top dose activity change, negative = inhibition, actives largely listed as inhibitors; AID 504333, 2011; Bromodomain adjacent to zinc finger domain protein 2B (Homo sapiens), Q9UIF8; AlphaScreen BAZ2B-H3K14Ac peptide displacement; 360,000 compounds, 4.4% hits; note: potency is the fitted concentration of half-maximal effect; % is set by controls: 0 for no effect and ±100 for the full control effect; nearly all actives have a fitted effect of over 60% in size
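Multi-concentration screen (max 110 uM) measuring displacement of acetylated histone H3 peptide from BAZ2B by AlphaScreen, using 50 nM protein, 50 nM peptide and 10 ug/mL streptavidin donor plus Ni-chelate acceptor beads.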
CtBP-E1A blk – qHTS Assay for Inhibitors of the CtBP/E1A Interaction. CtBP / adenovirus E1A interaction (AlphaScreen). AlphaScreen GST-E1A/His-CtBP binding, 1536-well; stronger effect = lower value. activity change, % (test concentration not listed). 340,000 compounds, 0.49% hits. AID 651724, 2012; in the data active = activity change below about -65%; inconclusive = mostly about -30% to -63%; note: % is set by controls: 0 for no effect and ±100 for the full control effect
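GST-E1A and His-tagged CtBP (125 nM each as 5X stock) were preincubated with pin-transferred compound for 2 h at 37 °C in the dark, then glutathione donor and nickel acceptor beads were added for 1 h before AlphaScreen reading.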
HP1b chromo inh – HTS for Inhibitors of HP1-beta Chromodomain Interactions with Methylated Histone Tails. AlphaScreen HP1-beta / biotin-H3K9me3 peptide binding. 390,000 compounds, 0.56% hits. Potency, µM (series often up to 114 µM), for inactives: at the highest dose activity change, negative = inhibition, actives largely listed as inhibitors. Chromobox protein homolog 1 (Homo sapiens), P83916; note: potency is the fitted concentration of half-maximal effect; nearly all actives have a fitted effect of over 70% in size
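AlphaScreen: HP1-beta (50 nM) preformed 30 min with biotin-H3(1-18)K9me3 peptide (50 nM) in PBS pH 7.4, 0.01% Tween-20. Compound added for 30 min at RT, then streptavidin donor/nickel chelate acceptor beads (10 ug/mL) for 30 min.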
Six1-Eya2 inh – qHTS Assay for Inhibitors of the Six1/Eya2 Interaction | Homeobox protein SIX1 (Homo sapiens) + Protein phosphatase EYA2 (Homo sapiens), … | AlphaScreen GST-Six1/His-Eya2 binding, biochemical; stronger effect = lower value | activity change, % (test concentration not listed) | 360,000 compounds, 0.56% hits; in the data active = activity change below about -65%; inconclusive = mostly about -30% to -63%; note: % is set by controls: 0 for no effect and ±100 for the full control effect
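Compounds are tested against tagged Six1 and Eya2 proteins bridged by glutathione donor and nickel acceptor beads; after a one-hour incubation at 37 °C without light, AlphaScreen emission is recorded.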
Starred values were filed as active, the others as inactive; [ ] = remark or other dose. In the library only some 10% were active in any assay of this set; here they are far more common. Unless noted, calls come from the whole dose curve; as a rule, active = well fitted inhibition curve with a large enough effect; inconclusive = small, poorly fitted or top-dose-only effect; inactive = no such curve, though single readings can be large or run the other way.

CSc1nc(SCC(=O)O)c2sc3nc(-c4ccccc4)c4c(c3c2n1)CCC4 was read as G9a inh 17.8µM*, JMJD2A Tudor 28.2µM*, BAZ2B inh 22.4µM*, HP1b chromo inh inconclusive and Six1-Eya2 inh -2.4.
`COc1cccc(C(=O)Nc2cc(-c3ccccc3)nn2-c2ccccc2)c1` gave G9a inh 3.1%[59 µM], JMJD2A Tudor -1.9%, BAZ2B inh 5.4% and HP1b chromo inh 29.4%[57 µM].
`O=C1/C(=C\c2ccc(O)c(O)c2)C(c2ccccc2)=NN1c1ccccc1` gave G9a inh 3.98µM*, JMJD2A Tudor 14.1µM*, BAZ2B inh 8.91µM*, CtBP-E1A blk 3.8, HP1b chromo inh inconclusive and Six1-Eya2 inh -17.2.
For O=C1c2ccccc2C(=O)N1CCc1nc(-c2ccccn2)no1 the results were G9a inh -2.1%[59 µM], JMJD2A Tudor -6.7%, BAZ2B inh -3.4%, CtBP-E1A blk -6.8, HP1b chromo inh 9.0% and Six1-Eya2 inh -6.7.
Screening Cc1ccc(NC(=O)NC(=O)CN2CCN(c3ccc(O)cc3)CC2)c(C)c1 returned G9a inh 7.94µM*, JMJD2A Tudor 44.7µM*, BAZ2B inh inconclusive, CtBP-E1A blk -7.8, HP1b chromo inh 70.8µM* and Six1-Eya2 inh -2.0.
`COc1ccc(NC(=O)CN(C)CC(=O)Nc2cccc(F)c2)cc1S(=O)(=O)N1CCCCC1` gave JMJD2A Tudor 2.82µM*, CtBP-E1A blk 10.2, HP1b chromo inh inconclusive and Six1-Eya2 inh 1.0.
O=C(/C=C/c1ccccc1)NCc1ccc2c(c1)OCO2 was read as G9a inh 22.4%, JMJD2A Tudor -19.9%, BAZ2B inh 1.8%, CtBP-E1A blk -4.3, HP1b chromo inh 30.6% and Six1-Eya2 inh -3.2.
Screening COc1cccc(C(c2sc3nc(-c4ccco4)nn3c2O)N2CCC(C)CC2)c1 (stereo not drawn) returned G9a inh 17.8µM*, JMJD2A Tudor -26.9%, BAZ2B inh inconclusive and HP1b chromo inh -6.6%.
CC(OC(=O)c1cc(O)c2ccccc2c1O)C(=O)Nc1ccc(C(N)=O)cc1 (stereo not drawn) was read as G9a inh 7.08µM*, JMJD2A Tudor inconclusive, BAZ2B inh inconclusive, CtBP-E1A blk inconclusive, HP1b chromo inh inconclusive and Six1-Eya2 inh inconclusive.
`N#Cc1c(SCC(=O)Nc2ccc(Cl)cc2Cl)sc2c(O)cc(=O)[nH]c12` gave G9a inh inconclusive, JMJD2A Tudor -18.7%, BAZ2B inh -29.5%, CtBP-E1A blk -23.8, HP1b chromo inh 22.4% and Six1-Eya2 inh -13.3.
For CC(=O)C1=C(O)C(=O)N(CCCO)C1c1ccccc1 (stereo not drawn) the results were G9a inh inconclusive, JMJD2A Tudor inconclusive, BAZ2B inh inconclusive, CtBP-E1A blk 7.8, HP1b chromo inh 5.0% and Six1-Eya2 inh 3.4.
Nn1c(CSc2ccccn2)nc2ccccc2c1=O was read as G9a inh 39.8µM*, JMJD2A Tudor -1.5%, BAZ2B inh 5.3%, CtBP-E1A blk -1.3, HP1b chromo inh 36.0% and Six1-Eya2 inh 4.9.
`COc1cccc(NC(=O)C(OC(=O)CNC(=O)c2ccccc2)c2ccccc2)c1` (stereo not drawn) gave JMJD2A Tudor -25.3%.
For O=C(CSc1nccc(=O)[nH]1)N1N=C2/C(=C/c3ccco3)CCCC2C1c1ccco1 (stereo not drawn) the results were G9a inh inconclusive, JMJD2A Tudor 44.7µM*, CtBP-E1A blk 0.6, HP1b chromo inh inconclusive and Six1-Eya2 inh -12.9.
